Data: PubChem BioAssay (EPA / NIEHS)
“And” between values parts separate entries of the source, which are not always exact repeats. Identical values can stand only once. Results filed as inconclusive are left out. A structure can be active in one record and inactive in another. The source made the active and inactive calls. The calls were made as follows, unless noted: active = hit-call score of the fitted dose curve at least 0.9, where 1 is the maximum; inactive = score below 0.9.

Columns and labels:
[1] = target: human Retinoic Acid Receptor gamma (RARg), RARG (gene 5916) (UniProt P13631); assay: ATG_RARg_TRANS: Attagene TRANS-FACTORIAL HepG2 Assay for human Retinoic Acid Receptor gamma (RARg) (AID 2283009; active = hit-call score of the fitted dose curve at least 0.9, where 1 is the maximum)
human Retinoic Acid Receptor gamma (RARg), RARG (gene 5916), sequence (P13631 whole entry, looked up): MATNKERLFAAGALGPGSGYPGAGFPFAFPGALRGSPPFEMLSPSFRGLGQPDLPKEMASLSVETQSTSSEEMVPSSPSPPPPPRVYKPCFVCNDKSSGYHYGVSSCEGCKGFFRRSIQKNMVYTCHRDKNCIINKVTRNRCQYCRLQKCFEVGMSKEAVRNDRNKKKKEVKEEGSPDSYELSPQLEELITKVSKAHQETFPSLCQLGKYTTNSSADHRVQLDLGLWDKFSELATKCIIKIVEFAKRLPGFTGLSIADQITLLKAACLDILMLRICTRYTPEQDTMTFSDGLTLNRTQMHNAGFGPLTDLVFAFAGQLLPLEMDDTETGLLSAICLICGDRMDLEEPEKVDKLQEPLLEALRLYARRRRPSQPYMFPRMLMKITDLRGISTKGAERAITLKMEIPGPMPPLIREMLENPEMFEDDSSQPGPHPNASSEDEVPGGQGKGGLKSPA
Outline: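 Transient transfection of HepG2 with multi-reporter constructs, then 24 h chemical treatment. Total RNA isolated, reverse-transcribed, PCR-amplified, fluorescently labelled and resolved by capillary electrophoresis; activity scored as mRNA induction versus DMSO.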

[2] = target: Retinoic acid receptor RXR-alpha (Homo sapiens) (UniProt P19793); assay: ATG_RXRa_TRANS: Attagene TRANS-FACTORIAL HepG2 Assay for human Retinoid X Receptor alpha (RXRa) (AID 2283012; active = hit-call score of the fitted dose curve at least 0.9, where 1 is the maximum)
Retinoic acid receptor RXR-alpha (Homo sapiens), sequence (P19793 whole entry, looked up, the tested form may be a part): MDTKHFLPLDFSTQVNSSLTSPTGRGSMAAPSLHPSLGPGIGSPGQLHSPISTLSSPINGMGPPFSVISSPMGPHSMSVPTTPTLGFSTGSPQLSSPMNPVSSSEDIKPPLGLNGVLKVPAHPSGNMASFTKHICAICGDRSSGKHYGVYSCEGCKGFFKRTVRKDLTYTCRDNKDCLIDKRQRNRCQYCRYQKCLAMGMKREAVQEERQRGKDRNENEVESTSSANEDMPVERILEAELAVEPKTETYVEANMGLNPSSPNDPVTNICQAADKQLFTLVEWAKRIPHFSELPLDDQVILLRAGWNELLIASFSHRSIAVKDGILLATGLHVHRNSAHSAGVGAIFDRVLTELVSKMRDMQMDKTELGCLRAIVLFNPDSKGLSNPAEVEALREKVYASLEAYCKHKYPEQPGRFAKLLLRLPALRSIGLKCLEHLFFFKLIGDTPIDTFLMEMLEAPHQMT
Outline: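 Transient transfection of human HepG2 with multiple GAL4-UAS reporter constructs; 24 h compound exposure; total RNA isolated, reverse-transcribed, PCR-amplified, 6-FAM labelled, HpaI-cut, resolved by capillary electrophoresis. Positive-direction fit versus DMSO.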

[3] = target: human Retinoid X Receptor beta (RXRb), RXRB (gene 6257) (UniProt P28702); assay: ATG_RXRb_TRANS: Attagene TRANS-FACTORIAL HepG2 Assay for human Retinoid X Receptor beta (RXRb) (AID 2283013; active = hit-call score of the fitted dose curve at least 0.9, where 1 is the maximum)
human Retinoid X Receptor beta (RXRb), RXRB (gene 6257), sequence (P28702 whole entry, looked up, the tested form may be a part): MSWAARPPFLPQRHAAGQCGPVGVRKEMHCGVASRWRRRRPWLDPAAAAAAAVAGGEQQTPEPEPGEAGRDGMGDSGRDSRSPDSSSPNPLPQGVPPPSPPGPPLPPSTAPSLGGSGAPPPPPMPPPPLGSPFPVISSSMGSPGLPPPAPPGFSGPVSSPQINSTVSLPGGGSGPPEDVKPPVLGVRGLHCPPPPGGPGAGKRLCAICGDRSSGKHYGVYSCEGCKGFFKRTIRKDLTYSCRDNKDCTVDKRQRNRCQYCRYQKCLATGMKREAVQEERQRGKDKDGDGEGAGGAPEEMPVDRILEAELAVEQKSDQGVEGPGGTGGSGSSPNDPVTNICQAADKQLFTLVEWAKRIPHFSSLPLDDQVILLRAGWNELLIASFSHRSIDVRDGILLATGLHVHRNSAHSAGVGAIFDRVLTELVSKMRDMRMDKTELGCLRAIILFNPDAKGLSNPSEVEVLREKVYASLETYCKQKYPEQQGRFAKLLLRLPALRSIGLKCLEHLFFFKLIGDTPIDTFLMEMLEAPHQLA
Outline: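 Transfect HepG2 with GAL4-UAS multi-reporter constructs (chimeric NR-Gal4, TRANS format); dose compound 24 h; isolate RNA, RT-PCR, FAM primer extension, HpaI digest; quantify by capillary electrophoresis; positive direction vs DMSO.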

[4] = target: human Thyroid Receptor alpha (THRa1), THRA (gene 7067) (UniProt P10827); assay: ATG_THRa1_TRANS: Attagene TRANS-FACTORIAL HepG2 Assay for human Thyroid Receptor alpha (THRa1) (AID 2283014; active = hit-call score of the fitted dose curve at least 0.9, where 1 is the maximum)
human Thyroid Receptor alpha (THRa1), THRA (gene 7067), sequence (P10827 whole entry, looked up, the tested form may be a part): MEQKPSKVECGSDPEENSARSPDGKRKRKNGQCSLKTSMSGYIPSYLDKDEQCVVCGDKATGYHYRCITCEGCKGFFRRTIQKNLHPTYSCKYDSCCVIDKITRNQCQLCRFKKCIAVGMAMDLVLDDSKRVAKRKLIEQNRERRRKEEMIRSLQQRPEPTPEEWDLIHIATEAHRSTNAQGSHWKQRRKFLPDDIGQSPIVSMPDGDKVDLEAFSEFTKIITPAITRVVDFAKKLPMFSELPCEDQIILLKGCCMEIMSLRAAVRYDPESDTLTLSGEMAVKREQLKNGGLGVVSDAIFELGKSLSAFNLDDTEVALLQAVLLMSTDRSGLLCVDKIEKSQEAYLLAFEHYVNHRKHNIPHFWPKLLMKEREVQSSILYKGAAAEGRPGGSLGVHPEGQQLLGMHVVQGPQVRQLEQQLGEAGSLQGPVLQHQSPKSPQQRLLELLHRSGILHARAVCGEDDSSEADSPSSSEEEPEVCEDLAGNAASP
Outline: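 Transcripts from GAL4-UAS-driven reporters, measured after 24 h compound exposure by RT-PCR plus capillary electrophoresis of 6-FAM-labeled fragments, were fitted for gain of signal relative to DMSO. Cells: transiently transfected HepG2 expressing NR-Gal4 chimeras.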

[5] = read-out: E-selectin (Homo sapiens) (UniProt P16581); assay: BSK_3C_Eselectin: BioMAP Diversity Plus: 3C Assay for Eselectin Biomarker Activity (AID 2283015); conditions: primary human endothelial cells (HUVEC); actives raise or lower the signal
Outline: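 E-selectin ELISA readout, fitted bidirectionally relative to DMSO, taken 24 h post-dosing in HUVEC cultures of the 3C system. Overt cytotoxicity tracked with sulforhodamine B staining of parallel wells.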

[6] = read-out: Interleukin-1 alpha (IL1a), IL1A (gene 3552); assay: BSK_BE3C_IL1a: BioMAP Diversity Plus: BE3C Assay for Interleukin-1 alpha (IL1a) Biomarker Activity (AID 2283016); conditions: primary human bronchial epithelial cells; actives raise or lower the signal
Outline: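 BE3C primary human bronchial epithelium; cpd 24 h; IL-1a by ELISA; bidirectional fit vs DMSO; parallel SRB (0.1% SRB, 10% TCA fix, 560 nm) for cytotoxicity.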

[7] = read-out: Monocyte Chemoattractant Protein-1 (MCP1), CCL2 (gene 6347); assay: BSK_3C_MCP1: BioMAP Diversity Plus: 3C Assay for Monocyte Chemoattractant Protein-1 (MCP1) Biomarker Activity (AID 2283017); conditions: primary human endothelial cells (HUVEC); actives raise or lower the signal
Outline: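 MCP-1 was measured by ELISA 24 h after dosing in primary HUVEC 3C cultures and fitted in both directions relative to DMSO; cytotoxicity was checked by SRB total-protein staining in parallel wells.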

[8] = read-out: Monocyte Chemoattractant Protein-1 (MCP1), CCL2 (gene 6347); assay: BSK_4H_MCP1: BioMAP Diversity Plus: 4H Assay for Monocyte Chemoattractant Protein-1 (MCP1) Biomarker Activity (AID 2283018); conditions: primary human endothelial cells (HUVEC); actives raise or lower the signal
Outline: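 ELISA read-out of MCP-1 from human vascular endothelial primary cells taken at 24 hours after compound exposure. Activity was fitted in both directions relative to DMSO, which served as negative control.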

[9] = read-out: Human Leukocyte Antigen - DR isotype (HLADR), HLA-DRA (gene 3122); assay: BSK_3C_HLADR: BioMAP Diversity Plus: 3C Assay for Human Leukocyte Antigen - DR isotype (HLADR) Biomarker Activity (AID 2283019); conditions: primary human endothelial cells (HUVEC); actives raise or lower the signal
Outline: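 Bidirectional fitting against DMSO was applied to the HLA-DR ELISA signal from human umbilical vein endothelial cells, 24 h post-dose. Cytotoxicity came from parallel SRB total-protein staining; 3C proliferation was counted by SRB at 48 h.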

[10] = target: human RAR-related Orphan Receptor beta (RORb), RORB (gene 6096) (UniProt Q92753); assay: ATG_RORb_TRANS: Attagene TRANS-FACTORIAL HepG2 Assay for human RAR-related Orphan Receptor beta (RORb) (AID 2283010; active = hit-call score of the fitted dose curve at least 0.9, where 1 is the maximum)
human RAR-related Orphan Receptor beta (RORb), RORB (gene 6096), sequence (Q92753 whole entry, looked up, the tested form may be a part): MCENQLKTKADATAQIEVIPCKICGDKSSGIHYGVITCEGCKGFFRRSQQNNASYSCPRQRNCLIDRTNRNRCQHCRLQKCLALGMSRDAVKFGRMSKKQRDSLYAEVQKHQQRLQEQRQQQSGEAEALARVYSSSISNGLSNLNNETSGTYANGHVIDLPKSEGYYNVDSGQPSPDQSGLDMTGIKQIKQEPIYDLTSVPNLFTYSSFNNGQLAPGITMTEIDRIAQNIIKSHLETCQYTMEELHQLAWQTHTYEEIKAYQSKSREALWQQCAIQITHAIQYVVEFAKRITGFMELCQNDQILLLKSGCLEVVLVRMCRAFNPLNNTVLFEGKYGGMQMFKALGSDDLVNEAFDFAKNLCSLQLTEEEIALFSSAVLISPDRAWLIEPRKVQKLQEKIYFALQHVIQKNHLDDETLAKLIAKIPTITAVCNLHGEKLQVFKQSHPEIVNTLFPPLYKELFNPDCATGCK
Outline: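 Readout is reporter-gene mRNA induction, detected as fluorescence after RT-PCR and capillary electrophoresis, fitted for gain of signal against DMSO controls. Transiently transfected HepG2 liver cells carrying GAL4-UAS reporter constructs were treated for 24 hours.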

Measured: AC50

E-selectin (Homo sapiens), sequence (P16581 whole entry, looked up): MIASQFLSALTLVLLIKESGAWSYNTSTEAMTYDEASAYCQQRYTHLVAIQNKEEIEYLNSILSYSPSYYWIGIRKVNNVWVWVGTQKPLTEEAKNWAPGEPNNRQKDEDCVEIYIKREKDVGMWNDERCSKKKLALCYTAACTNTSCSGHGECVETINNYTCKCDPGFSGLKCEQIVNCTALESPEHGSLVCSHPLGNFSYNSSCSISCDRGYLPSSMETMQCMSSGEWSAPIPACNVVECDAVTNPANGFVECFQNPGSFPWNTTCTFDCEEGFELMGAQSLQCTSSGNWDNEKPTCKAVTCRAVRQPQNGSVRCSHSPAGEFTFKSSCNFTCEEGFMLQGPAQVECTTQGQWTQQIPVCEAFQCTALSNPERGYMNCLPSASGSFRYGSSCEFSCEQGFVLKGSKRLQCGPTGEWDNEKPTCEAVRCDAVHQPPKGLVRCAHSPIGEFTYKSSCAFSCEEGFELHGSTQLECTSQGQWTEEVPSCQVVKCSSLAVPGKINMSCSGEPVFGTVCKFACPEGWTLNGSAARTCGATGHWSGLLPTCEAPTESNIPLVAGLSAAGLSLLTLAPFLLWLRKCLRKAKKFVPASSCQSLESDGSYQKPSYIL

CCC(C)c1cc([N+](=O)[O-])cc([N+](=O)[O-])c1O (stereo not drawn)
active: [5] 8.02 µM | [7] 9.99 µM | [8] 5.15 µM | [9] 14 µM
not listed: [10]
inactive: all other assays above

C[C@]12CCC(=O)C=C1CC[C@@H]1[C@@H]2CC[C@]2(C)C(=O)CC[C@@H]12
not listed: [10]
inactive: all other assays above

OCC(O)CO
inactive: [1] | [2] | [3]

CC(C)(c1ccccc1)c1ccc(O)cc1
active: [3] 9.21 µM [middle of 4 runs] | [5] 34.7 µM | [6] 32.2 µM | [7] 39.3 µM | [8] 20 µM | [9] 39 µM
inactive: [1] | [10] | [2] | [4]

Cc1ccccc1O
not listed: [3] | [4] | [10]
inactive: all other assays above

CC1=C2C[C@H]3[C@@H](CC=C4C[C@@H](O)CC[C@@]43C)[C@@H]2CC[C@]12O[C@@H]1C[C@H](C)CN[C@H]1[C@H]2C
inactive: [1] | [5] | [6] | [8] | [9]
active: [7] 2.82 µM

ClC(Cl)=C(c1ccc(Cl)cc1)c1ccc(Cl)cc1
active: [3] 17.5 µM [middle of 4 runs] | [5] 30.7 µM | [8] 20 µM | [9] 30.5 µM
inactive: [10] | [2] | [4] | [6]

O=C(N[C@H]1CN2CCC1CC2)c1cc2ccoc2cn1
inactive: [3] | [5] | [6] | [7] | [8] | [9]

Cc1ccccc1[N+](=O)[O-]
inactive: [5] | [6] | [7] | [8] | [9]

Clc1ccc(C(Cl)(Cl)Cl)cc1
not listed: [1] | [10]
inactive: all other assays above

CCCCCCCCCC[N+](C)(C)CCCCCCCCCC
inactive: [1] | [4]
active: [5] 4.77 µM | [6] 7.76 µM | [7] 3.59 µM | [8] 3.16 µM | [9] 2.22 µM

Cc1ccc(O)c(C)c1
active: [9] 7.99 µM
not listed: [1] | [2]
inactive: all other assays above

CN(C)c1nc(=O)n(C2CCCCC2)c(=O)n1C
not listed: [1] | [4] | [10]
inactive: all other assays above

c1ccc(-c2ccccc2)cc1
active: [3] 110 µM
not listed: [1] | [4] | [10]
inactive: all other assays above

CCCCCCCCOC(=O)c1ccccc1C(=O)OCCCCCCCC
active: [9] 12.9 µM
not listed: [1] | [4] | [10]
inactive: all other assays above

CC(C)C(=O)OCC(C)(C)C(OC(=O)C(C)C)C(C)C (stereo not drawn)
inactive: [3] | [5] | [6] | [7] | [8] | [9]

CC#Cc1cc(C)nc(Nc2ccccc2)n1
active: [3] 61.7 µM
not listed: [1] | [4] | [10]
inactive: all other assays above

O=S(=O)(O)C(F)(F)C(F)(F)C(F)(F)C(F)(F)C(F)(F)C(F)(F)F
not listed: [1] | [4]
inactive: all other assays above

CCC(C)(c1ccc(O)cc1)c1ccc(O)cc1
inactive: [10] | [2] | [3] | [4] | [5] | [6]
active: [3] 9.02 µM and 17.8 µM and 19.6 µM | [7] 20 µM | [8] 10.7 µM | [9] 24.7 µM

O=C(NC(=O)c1cc(F)c(F)cc1Cl)Nc1cc(F)ccc1N1CCC(C(=O)O)CC1
inactive: [10] | [5] | [6] | [7] | [8] | [9]

COS(=O)(=O)OC
not listed: [1]
inactive: all other assays above

CC(c1ccc(O)cc1)(c1ccc(O)cc1)c1ccc(O)cc1
active: [6] 6.69 µM | [7] 31.1 µM | [8] 18.9 µM | [9] 28.5 µM
inactive: [2] | [5]

CCC(C)(CC)c1cc(NC(=O)c2c(OC)cccc2OC)on1
inactive: [3] | [5] | [6] | [7] | [8] | [9]

CCCN(CCC)N=O
inactive: [1] | [5] | [6] | [7] | [8] | [9]

CCNc1nc(NC(C)C)nc(SC)n1
not listed: [1] | [10]
inactive: all other assays above

O=C(O)C(F)(F)C(F)(F)C(F)(F)C(F)(F)C(F)(F)F
inactive: [3] | [5] | [6] | [7] | [8] | [9]

Cc1cccc(C)c1N
inactive: [5] | [6] | [7] | [8] | [9]

O=NN(c1ccccc1)c1ccccc1
inactive: [5] | [6] | [7] | [8] | [9]
active: [3] 52.2 µM

CCOP(=S)(OCC)SCSC(C)(C)C
active: [3] 25.7 µM and 24.6 µM | [9] 32.5 µM
not listed: [1] | [10]
inactive: all other assays above

C=CC(=O)NCNC(=O)C=C
inactive: [10] | [5] | [6] | [7] | [8] | [9]

Oc1ccc(C(c2ccc(O)cc2)(C(F)(F)F)C(F)(F)F)cc1
inactive: [10] | [2] | [4]
active: [3] 5 µM [middle of 4 runs] | [5] 30.1 µM | [6] 30.8 µM | [7] 19.9 µM | [8] 14 µM | [9] 18.5 µM

Sc1ccccc1
not listed: [1] | [2] | [10]
inactive: all other assays above

Nn1cnnc1
inactive: [4] | [5] | [6] | [7] | [8] | [9]

Oc1ccc(Cl)cc1Cl
inactive: [4] | [5] | [6] | [7] | [8] | [9]

CCSC(=O)N(CC)C1CCCCC1
inactive: [3] | [5] | [6] | [7] | [8] | [9]

CCCCCCOC(=O)c1ccccc1C(=O)OCCCCCC
active: [7] 29.1 µM
not listed: [1] | [4] | [10]
inactive: all other assays above

C1CC2OC2CC1C1CO1 (stereo not drawn)
inactive: [5] | [6] | [7] | [8] | [9]

CCOCCOC(C)=O
not listed: [1] | [2] | [10]
inactive: all other assays above
